# PubChem BioAssay (NCATS)
# Inconclusive results are not listed. Calls of active or inactive are those of the source. Calls come from the whole dose curve; as a rule, active = well fitted inhibition curve with a large enough effect; inconclusive = small, poorly fitted or top-dose-only effect; inactive = no such curve, though single readings can be large or run the other way.
# Target: Retinaldehyde dehydrogenase 3 (Homo sapiens) (UniProt P47895)
# Experiment: qHTS for Inhibitors of the Aldehyde Dehydrogenase Family (ALDH1A3) Validation screen (AID 2061312); note: nearly all actives have a fitted effect of over 45% in size
# Details: ALDH1A3 enzyme inhibition qHTS validation, fluorescence; series mostly up to 84.7 µM; activity change, negative = inhibition: at the top concentration
# % is set by controls: 0 for no effect and ±100 for the full control effect.
row,SMILES,"activity change, negative = inhibition"
1,COC(=O)C(N)Cc1ccc(Cl)cc1 (stereo not given),-17.5% [at 42.4 µM] (inactive)
2,CN(C(=O)CCCOc1ccc2[nH]c(=O)ccc2c1)C1CCCCC1,-16.1% [at 42.4 µM] (inactive)
3,Cn1c(=O)[nH]c2ncn(C)c2c1=O,1.95% [at 42.4 µM] (inactive)
4,Cc1nc(N=Nc2ccc(C(=O)O)cc2)c(COP(=O)(O)O)c(C=O)c1O,10.3% [at 42.4 µM] (inactive)
5,N[C@@H](COP(=O)(O)O)C(=O)O,22.3% [at 42.4 µM] (inactive)
6,COc1cccc(OC)c1OCCNCC1CSc2ccccc2O1 (stereo not given),-6.48% [at 42.4 µM] (inactive)
7,NCCSSCCN,0.853% [at 42.4 µM] (inactive)
8,O=C(O)c1cc2cc(F)ccc2[nH]1,-9.23% [at 42.4 µM] (inactive)
9,C=C1C[C@@]23CC[C@H]4[C@@](C)(CCC[C@@]4(C)C(=O)O)[C@@H]2CC[C@]1(O)C3,-8.1% [at 42.4 µM] (inactive)
10,Nc1ncnc2c1ncn2C1CCCO1 (stereo not given),17% [at 42.4 µM] (inactive)
11,CC(C)(C)[C@]1(O)CCN2C[C@H]3c4ccccc4CCc4cccc(c43)[C@@H]2C1,5.3% [at 42.4 µM] (inactive)
12,O=c1n(CCCN2CCN(c3cccc(Cl)c3)CC2)nc2ccccn12,-14.6% [at 42.4 µM] (inactive)
13,O=C(O)c1cccnc1C(=O)O,-24.3% [at 42.4 µM] (inactive)
14,Cc1cccc(C)c1OCC(C)N (stereo not given),12.1% [at 42.4 µM] (inactive)
15,CNCCCN1c2ccccc2CCc2ccccc21,11% [at 42.4 µM] (inactive)
16,CSc1nc(N)c2ncn([C@@H]3O[C@H](COP(=O)(O)OP(=O)(O)O)C(O)[C@H]3O)c2n1 (stereo not given in full),-1.66% [at 42.4 µM] (inactive)
17,NCCCCC(=O)O,6.36% [at 42.4 µM] (inactive)
18,N[C@@H](Cc1ccc(O)c(I)c1)C(=O)O,-11.2% [at 42.4 µM] (inactive)
19,CN(C)CCC=C1c2ccccc2CCc2ccccc21,12% [at 42.4 µM] (inactive)
20,O=C(O)c1ccccc1Nc1ccccc1,14.5% [at 42.4 µM] (inactive)

row,SMILES,"activity change, negative = inhibition"
1,CC(C)Cc1ccc([C@H](C)C(=O)O)cc1,22.1% [at 42.4 µM] (inactive)
2,Nc1nc2[nH]c(=O)cnc2c(=O)[nH]1,-4.55% [at 42.4 µM] (inactive)
3,CC(C)(NS(=O)(=O)c1ccc(Oc2ccc(F)cc2)cc1)C(=O)NO,22.9% [at 42.4 µM] (inactive)
4,Nc1nc2ccc(Cl)cc2n2c(-c3ccccc3)nnc12,8.71% [at 42.4 µM] (inactive)
5,O=C(CCCN1CCC(O)(c2ccc(Cl)cc2)CC1)c1ccc(F)cc1,26.4% [at 42.4 µM] (inactive)
6,C[C@@H](CN1CCC(Cc2ccccc2)CC1)[C@@H](O)c1ccc(O)cc1,-19.8% [at 42.4 µM] (inactive)
7,NC(N)=NC(=O)Cc1c(Cl)cccc1Cl,3.34% [at 42.4 µM] (inactive)
8,CCN(CC)CCCCCCCCOC(=O)c1cc(OC)c(OC)c(OC)c1,5.45% [at 42.4 µM] (inactive)
9,C[C@H]1CC2C3CCC4=CC(=O)C=C[C@]4(C)[C@@]3(Cl)[C@@H](O)C[C@]2(C)[C@@]1(O)C(=O)CO (stereo not given in full),4% [at 42.4 µM] (inactive)
10,CCCCCCCCCCCCCCSCC(=O)O,5.91% [at 42.4 µM] (inactive)
11,NC1(C(=O)O)CCCCC1,-30.4% [at 42.4 µM] (inactive)
12,CCCCCCCCCCC/C=C\C(C)(C)/C=C\CCCC(=O)O,-19.6% [at 42.4 µM] (inactive)
13,Clc1cccc(Cl)c1NC1=NCCN1,0.996% [at 42.4 µM] (inactive)
14,CN(C)CCOC(=O)COc1ccc(Cl)cc1,-9.65% [at 42.4 µM] (inactive)
15,c1ccc2c(c1)CC(N1CCN(c3cccc4c3OCCO4)CC1)C2,20.8% [at 42.4 µM] (inactive)
16,NCCS(=O)O,-10.5% [at 42.4 µM] (inactive)
17,Nc1ncnc2c1nc(Sc1ccc(Cl)cc1)n2[C@H]1OC2COP(=O)(O)O[C@@H]2C1O (stereo not given in full),27.2% [at 42.4 µM] (inactive)
18,O=C(O)CP(=O)(O)O,-25.4% [at 42.4 µM] (inactive)
19,CC(=O)O[C@H]1Cc2ccccc2N(C(N)=O)c2ccccc21,6.2% [at 42.4 µM] (inactive)
20,CC1CCN=C(N)S1 (stereo not given),32.2% [at 42.4 µM] (inactive)
